Results reported in PubChem BioAssay.

Test system: XIP peptide (Xip251-270)
Test: small-molecule binders of XIP peptide, primary screen, biochemical, small-molecule microarray, fluorescence 635/667 nm, 0.5 µg/mL protein (AID 1183)
Conditions: small-molecule microarray binding, fluorescence 635 nm; higher = more signal
Compound CC(C)(C)OC(=O)CC[C@]1(C(=O)NCCN2CCOCC2)N=C(c2ccc(OCCCO)cc2)O[C@H]1c1ccccc1 has a composite z-score of 0.598.
C=CC[C@@H](OC(=O)Nc1ccc(OC)cc1)c1ccc(OCCO)cc1 showed a composite z-score of -0.543.
O=C1NC(=O)C2C1C=CC(C(O)c1ccc3c(c1)OCO3)N2Nc1ccccn1 (stereo not drawn) gave a composite z-score of 0.247.
With Cc1ccc(S[C@]2(C(=O)NC(C)C)CC(=O)N(C3Cc4ccccc4C3)[C@@H]2c2ccc(CO)cc2I)cc1 the composite z-score was 0.86.
COc1ccc([Si](C)(C)[C@H]2[C@H](CCO)O[C@@]3(C(=O)N(Cc4cccc(N5CCCCC5=O)c4)c4ccccc43)[C@@H]2C)cc1 gave a composite z-score of 0.589.
Compound COc1ccc([Si](C)(C)[C@H]2[C@H](CC(=O)N3Cc4ccccc4C[C@H]3CO)O[C@@]3(C(=O)N(Cc4cccc(N5CCCCC5=O)c4)c4ccccc43)[C@@H]2C)cc1 has a composite z-score of 0.743.
For NC(=O)NCC#Cc1ccc2c(c1)[C@]1(C(=O)N2)[C@H](C(=O)Nc2nc3ccccc3s2)[C@H]2C(=O)O[C@H](c3ccccc3)[C@H](c3ccccc3)N2[C@@H]1c1ccc(O)cc1, the composite z-score was 0.6.

Test system: not listed separately
Test: Plasmodium falciparum growth inhibition, primary screen, strain 3D7, DAPI fluorescence, 100 nL (AID 1184);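 also: parasites grown inside human red blood cells in medium with human serum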
Conditions: P. falciparum 3D7 growth, 3 d, higher = more signal
For C=CCOC(=O)[C@@H]1[C@H]2C(=O)O[C@H](c3ccccc3)[C@H](c3ccccc3)N2[C@H](c2ccc(OCCOC(=O)[C@H]3C[C@H]4C(=O)N[C@@H](CCCCN(C)C)C(=O)N4[C@H]3c3cccc(OCCO)c3)cc2)[C@@]12C(=O)Nc1ccc(I)cc12, the z-score was -1.65.
O=C1O[C@@H](c2ccccc2)[C@@H](c2ccccc2)N2[C@@H](c3ccccc3OCCO)[C@]3(C(=O)Nc4ccc(C#CCCO)cc43)[C@@H](C(=O)N3CCN(c4ncccn4)CC3)[C@H]12 showed a z-score of -2.05.
CC1CC/C=C\[C@H]2OC34C=CCN(C(C)C)C(=O)[C@H]3N(CCCCCO)C(=O)[C@@H]4C2C(=O)O1 (stereo partly drawn) gave a z-score of 1.17.
Compound CCOC(=O)C1=CC[C@@H](c2ccccc2C(F)(F)F)N(S(=O)(=O)c2ccc(C)cc2)C1 has a z-score of -0.386.
COC(=O)[C@@]1(Cc2ccccc2)[C@H]2c3cc(C(=O)N4CCCC4)n(Cc4ccsc4Br)c3C[C@H]2CN1C(=O)c1ccccc1 showed a z-score of -1.16.
Cc1ccc(S[C@]2(C(=O)O)CC(=O)N(Cc3ccccc3Cl)[C@@H]2c2ccc(CO)cc2)cc1 gave a z-score of -1.34.
C[C@]1(C(=O)O)c2ccccc2C(=O)N(Cc2ccccc2)[C@H]1c1ccc(CO)cc1 showed a z-score of -0.393.
With COCCCNC(=O)[C@@]1(Sc2ccc(C)cc2)CC(=O)N(C2Cc3ccccc3C2)[C@@H]1c1ccc(CO)cc1I the z-score was 0.701.
CCOC(=O)C[C@H]1[C@H](OC(=O)c2ccc(-c3ccccc3)cc2)[C@@H](NC(=O)C2CCCCC2)c2cc(OCCCO)ccc2N1C(=O)c1ccccc1 gave a z-score of -0.723.
Compound CCCC=C(CCC)[C@@H](NP(=O)(c1ccccc1)c1ccccc1)c1ccc(C(F)(F)F)cc1 has a z-score of -0.591.
O=C1c2ccccc2[C@@]2(Cc3ccccc3N(C3CC3)C2=O)[C@H](c2ccc(CO)cc2)N1C1CCCCC1 showed a z-score of -0.323.
For [N-]=[N+]=NCc1ccccc1C[C@]1(C(=O)NCC(O)CO)N=C(c2ccc(OCCCO)cc2)O[C@H]1c1ccccc1CN=[N+]=[N-] (stereo partly drawn), the z-score was -2.78.
C=C(C(=O)CC[C@H](OC(=O)c1cccnc1)c1ccc(CO)o1)C(C)C gave a z-score of 0.566.
CC(C)N1CC=CC23O[C@@H]4C=CCOC(=O)[C@@H]4[C@H]2C(=O)N(C(C)CO)[C@@H]3C1=O (stereo partly drawn) showed a z-score of 0.383.
Work on COc1cc2c(cc1OC)CN(C(=O)[C@@H]1[C@H]3C(=O)O[C@H](c4ccccc4)[C@H](c4ccccc4)N3[C@H](c3ccccc3OCCO)[C@@]13C(=O)Nc1ccc(C#CC4(O)CCCCCC4)cc13)CC2 yielded a z-score of -1.67.
Work on COc1ccc(NN2C(C(O)c3ccccn3)C=CC3C(=O)N(C4CCCCC4)C(=O)C32)cc1 (stereo not drawn) yielded a z-score of -0.408.
O=C(O)[C@H]1C[C@H]2C(=O)N3CCC[C@H]3C(=O)N2[C@H]1c1cccc(OCCO)c1 showed a z-score of -0.0612.
For CCOC(=O)C[C@H]1[C@H](OC(=O)Cc2ccc3c(c2)OCO3)[C@@H](NC(=O)Cc2ccc(OC)cc2)c2cc(OCCCO)ccc2N1C(=O)c1ccccc1, the z-score was -0.382.
In the case of O=c1cccc(-c2cccc(Cl)c2)o1, the z-score is reported as 0.204.
COC(=O)[C@@]1(Cc2ccccc2)[C@H]2c3cc(C(=O)N4CCCC4)[nH]c3C[C@H]2CN1C(=O)c1ccccc1 showed a z-score of -0.0756.
In the case of C=C(CCCC)/C(=C/C[C@@H](OC(C)=O)c1ccc(CO)o1)c1cc(C(=O)OC)ccc1OC, the z-score is reported as -0.597.
Work on CC(C)CN1C(=O)[C@@]2(Cc3ccccc31)c1ccccc1C(=O)N(Cc1ccccc1C(F)(F)F)[C@H]2c1ccc(CO)cc1 yielded a z-score of -0.141.
With CCOC(=O)C[C@H]1[C@H](OC(=O)Cc2ccc3c(c2)OCO3)[C@@H](NC(=O)C2CCCCC2)c2cc(OCCCO)ccc2N1C(=O)c1ccc2ccccc2n1 the z-score was -2.04.
C[C@@H](OCc1ccccc1)C1NC(=O)[C@@]23C(=O)N[C@@H](Cc4ccccc4)C2[C@H](C)[C@@]2(C)O[C@H]2C3/C=C/C/C=C\CNC(=O)CNC1=O (stereo partly drawn) gave a z-score of -0.748.
For C=C(C(=O)CC[C@H](OC(C)=O)c1cccc(OCCO)c1)C(C)C, the z-score was -1.96.
Compound CC=CC(O)C1C=CC2C(=O)N(c3ccccc3)C(=O)C2N1Nc1ccc([N+](=O)[O-])cc1 (stereo not drawn) has a z-score of 1.01.
With CC(C)C(O)C1C=CC2C(=O)N(C)C(=O)C2N1Nc1ccccc1 (stereo not drawn) the z-score was 0.771.
For O=C1c2ccccc2[C@](Cc2ccccc2I)(C(=O)NCc2ccccc2)[C@H](c2ccc(CO)cc2)N1C1CCCCC1, the z-score was -1.34.
O=C1C2C=CC(C(O)c3cc(C(F)(F)F)cc(C(F)(F)F)c3)N(Nc3ccc([N+](=O)[O-])cc3)C2C(=O)N1c1ccccc1 (stereo not drawn) gave a z-score of -0.945.
CC(C)(C)OC(=O)CC[C@]1(C(=O)NCCN2CCOCC2)N=C(c2ccc(OCCCO)cc2)O[C@H]1c1ccccc1 showed a z-score of 0.207.
C=CC[C@@H](OC(=O)Nc1ccc(OC)cc1)c1ccc(OCCO)cc1 showed a z-score of 0.663.
O=C1NC(=O)C2C1C=CC(C(O)c1ccc3c(c1)OCO3)N2Nc1ccccn1 (stereo not drawn) showed a z-score of 0.453.
Work on Cc1ccc(S[C@]2(C(=O)NC(C)C)CC(=O)N(C3Cc4ccccc4C3)[C@@H]2c2ccc(CO)cc2I)cc1 yielded a z-score of -0.619.
COc1ccc([Si](C)(C)[C@H]2[C@H](CCO)O[C@@]3(C(=O)N(Cc4cccc(N5CCCCC5=O)c4)c4ccccc43)[C@@H]2C)cc1 gave a z-score of -2.7.
For COc1ccc([Si](C)(C)[C@H]2[C@H](CC(=O)N3Cc4ccccc4C[C@H]3CO)O[C@@]3(C(=O)N(Cc4cccc(N5CCCCC5=O)c4)c4ccccc43)[C@@H]2C)cc1, the z-score was -1.62.
NC(=O)NCC#Cc1ccc2c(c1)[C@]1(C(=O)N2)[C@H](C(=O)Nc2nc3ccccc3s2)[C@H]2C(=O)O[C@H](c3ccccc3)[C@H](c3ccccc3)N2[C@@H]1c1ccc(O)cc1 gave a z-score of -0.905.
